# A selection: hits, their analogues and other compounds. The true share with any hit is near 2.9%.
# LDHA block: LDHA (human) enzyme inhibition | purified LDHA, NADH/diaphorase-resazurin fluorescence; hits give low values | activity change, % (values are at about 110 or 230 µM) | hit rate 0.15% among 480,000 | P00338 | AID 1347041; in the data active = activity change below about -30%; inconclusive = mostly about -25% to -30%;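 note: plate controls were DMSO wells for no effect and wells without enzyme for full effect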
#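 Human LDH5 (2 nM) was incubated with 0.06 mM NADH and 0.2 mM pyruvate for 5 min at room temperature in Tris pH 7.4. Remaining NADH was coupled through diaphorase/resazurin, and resorufin fluorescence was read at 0 and 20 min.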
# ClpP mod: qHTS Assay for Activators of ClpP | purified B. subtilis ClpP, FRET peptide cleavage, 20 min | Potency, µM (titrated, usually from 57.5 µM), for inactives: top-dose activity change, negative = active | ATP-dependent Clp protease proteolytic subunit (Bacillus subtilis (strain 168)), P80244 | hit rate 1.9% among 340,000; active = well fitted falling curve with a large enough effect; inconclusive = small, poorly fitted or top-dose-only effect; inactive = no such curve, though single readings can be large or run the other way; note: potency is the fitted concentration of half-maximal effect; the source files actives as falling curves though it sought activators and does not explain the sign; nearly all actives have a fitted effect of over 65% in size
# Target sequence (P80244 whole entry, looked up): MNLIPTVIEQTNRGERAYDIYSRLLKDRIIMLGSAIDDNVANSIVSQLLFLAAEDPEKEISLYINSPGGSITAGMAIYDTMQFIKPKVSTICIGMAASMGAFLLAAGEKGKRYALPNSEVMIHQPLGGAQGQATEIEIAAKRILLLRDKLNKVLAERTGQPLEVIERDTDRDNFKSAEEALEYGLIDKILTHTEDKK
#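 FRET quenching reversal measured ClpP activation: 10 microg/mL B. subtilis ClpP at pH 8 with the FRET-FV decapeptide, read at 430 nm after 320 nm excitation. The 20-min minus 0-min signal was scaled between DMSO/no-enzyme wells and ADEP (5.8 microM final).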
# GLP-1R agonist: activates the human GLP-1 receptor; HEK293 GLP-1R CRE-luciferase, luminescence, 4-6 h; cells express a hypersensitive GLP-1R form; Potency, µM (titrated, usually from 45.6 µM), inactives show at the top dose activation, most hits filed as activators; hit rate 0.007% among 380,000; AID 624172; note: potency is the fitted concentration of half-maximal effect; % of control where 0% means no effect
# Target sequence (P43220 whole entry, looked up): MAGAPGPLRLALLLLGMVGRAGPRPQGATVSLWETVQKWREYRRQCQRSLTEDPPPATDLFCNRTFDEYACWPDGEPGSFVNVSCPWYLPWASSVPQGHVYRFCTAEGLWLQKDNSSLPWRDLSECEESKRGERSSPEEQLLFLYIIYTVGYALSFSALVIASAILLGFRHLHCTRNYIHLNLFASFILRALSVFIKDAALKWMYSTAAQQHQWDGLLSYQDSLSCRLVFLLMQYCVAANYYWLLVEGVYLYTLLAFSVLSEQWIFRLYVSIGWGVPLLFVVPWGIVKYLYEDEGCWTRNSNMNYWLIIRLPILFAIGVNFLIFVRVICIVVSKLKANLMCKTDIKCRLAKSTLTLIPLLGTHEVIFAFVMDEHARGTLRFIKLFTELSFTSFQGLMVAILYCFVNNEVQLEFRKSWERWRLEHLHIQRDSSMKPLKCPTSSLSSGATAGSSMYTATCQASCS
# p53 reactivator: re-activators of mutant p53 | H1299 p53-A138V BP100-luciferase reporter, luminescence, 24 h | hit rate 0.063% among 320,000 | AID 504706 | Potency, µM (series often up to 92.2 µM), for inactives: at the highest dose activity change, positive = activation, most hits filed as activators; note: potency is the fitted concentration of half-maximal effect; % of control where 0% means no effect; nearly all actives have a fitted effect of over 45% in size
#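 p53-null H1299 cells stably carrying temperature-sensitive p53-A138V and a BP100-luciferase reporter were pinned with compounds (4-point, 1:5 series) and held 24 hrs at 37 deg C. Luminescence was read 10 min after detection reagent.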
# GLP1R cytotox: cytotoxic in the GLP-1 receptor inverse agonist counter-screen. HEK293 cAMP-luciferase reporter cells, luminescence, 24 h. hit rate 0.13% among 410,000. Potency, µM (top dose mostly 38.3 µM), for the others: top-dose activity change, negative = inhibition, most hits filed as inhibitors;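 note: loss of luciferase light is scored as toxicity; potency is the fitted concentration of half-maximal effect; % is set by controls: 0 for no effect and ±100 for the full control effect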
#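 1536-well qHTS counterscreen of the MLSMR; 200 cells/uL, 12 h pre-incubation, 23 nL cpd, 24 h at 37 deg C 5% CO2, luciferase detection reagent, 12 min RT, luminescence. Inhibition = undesired.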
# GLP-1R inv ag: inverse agonists of human GLP-1 receptor; P43220; HEK293 GLP-1R CRE-luciferase, luminescence, 24 h; GLP-1R form is constitutively active; Potency, µM (top dose mostly 38.3 µM), without a hit: top-dose activity change, negative = inhibition, hits mostly inhibitors; hit rate 1.6% among 410,000; AID 624417; note: potency is the fitted concentration of half-maximal effect; % is set by controls: 0 for no effect and ±100 for the full control effect; nearly all actives have a fitted effect of over 55% in size
#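 HEK293 cells stably co-expressing a cAMP-responsive luciferase reporter and constitutively active GLP-1R were seeded, incubated 12 h, then exposed to compounds for 24 h at 37 C. Luminescence was read 12 min after detection reagent; inverse agonists lower signal.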
# Active calls of the source: *; ? = inconclusive; nt = not tested or not shown. Unless noted, calls come from the whole dose curve; as a rule, active = well fitted curve in the direction sought with a large enough effect; inconclusive = small, poorly fitted or top-dose-only effect, or another doubt; inactive = no such curve, though single readings can be large; an effect the other way counts as inactive or inconclusive.
SMILES,LDHA block,ClpP mod,GLP-1R agonist,p53 reactivator,GLP1R cytotox,GLP-1R inv ag
N#C/C(=C/c1ccc(Cl)cc1)c1nc(-c2ccc(Br)cc2)cs1,-6,3%,nt,nt,32%,17%
CCN(CC)S(=O)(=O)c1ccc(NC(=O)NCc2noc3ccc(C)cc23)cc1,8,2%,nt,nt,-30%,10µM*
CC(C)(C)OC(=O)N(CCc1ccccc1)Cc1ccccc1OCc1cccc(NC(=O)C2CCC2)c1,0,0%,1%,nt,-5%,8.9µM*
Cc1ccc(NC(=O)COC(=O)CCC(=O)c2cccs2)cc1C,-7,nt,0%,2%,-3%,13%
Cc1ccc(/C=N/Nc2ccc(F)cc2F)s1,3,-2%,1%,?,-14%,5µM*
Cc1nc(-c2ccccc2)nc2[nH]c(=O)n(-c3ccccc3)c(=O)c12,-2,-12%,-3%,?,-23%,9%
Cc1ccccc1-n1nc(CO)c(C(=O)NCc2cccs2)n1,-6,-2%,nt,nt,6%,1%
NS(=O)(=O)c1ccc(N/N=C/c2cn(-c3ccccc3)nc2-c2cccs2)cc1,1,16µM*,-30%,6%,?,?
O=C(NCCn1cc(SCc2ccc(F)cc2)c2ccccc21)c1ccccc1F,0,-2%,0%,17%,-11%,7.9µM*
CC(C)(C)c1ccc(-c2nnc(SCC(=O)N3CCC3)n2C2CCCC2)cc1,16,nt,nt,nt,nt,nt
CN1c2ccccc2C(O)=C(C(=S)Nc2ccc(F)c(Cl)c2)S1(=O)=O,-7,-11%,-26%,-9%,11%,10µM*
C=C(C)COc1ccc(-c2nc(N)nc(C)c2-c2ccc(OC)cc2)c(O)c1,5,25µM*,2%,5%,14%,-10%
CN(C(=O)CSc1nc2ccc(NC(=O)c3ccc(F)cc3)cc2s1)c1ccccc1,-6,?,nt,nt,-23%,?
CCOc1ccccc1NC(=O)NC1CC2CCCC(C1)N2Cc1nnnn1CCc1ccccc1 (configuration not stated),-9,-2%,-4%,2%,9%,10µM*
Cc1c(Cl)cccc1NC(=S)N1CCN(C(=O)C2CCCO2)CC1 (configuration not stated),-6,28µM*,-5%,-6%,-2%,12%
CC(C)(C)S(=O)(=O)N1C[C@@H]2CC/C=C\C/C=C\2[C@H]1CCO,-3,1%,-4%,nt,-4%,5µM*
Nc1ccc(C(=O)Nc2ccc(OC(F)(F)C(F)F)c(NC(=O)c3ccc(N)cc3)c2)cc1,-9,16µM*,6%,-9%,-9%,-8%
Cc1ccc(Nc2nc(-c3c(C)nc4ccccn34)cs2)cc1,6,28µM*,5%,11%,-36%,-73%
NS(=O)(=O)c1ccc(CCNC(=O)C2CCN(S(=O)(=O)c3c(Cl)cccc3Cl)CC2)cc1,-5,nt,6%,-1%,1%,38%
COc1ccc(-c2coc3cc4oc(=O)c(CC(=O)O)c(C)c4cc23)cc1,-4,0%,-1%,0%,-15%,3%
COc1ccc2oc(C(=O)OCC(=O)Nc3ccc(N4CCOCC4)cc3)c(C)c2c1,-3,32µM*,-3%,9%,5%,13%
CCC1CCc2sc(C(=O)O)cc2C1 (configuration not stated),-5,-2%,-18%,-2%,-2%,7%
CN(C)c1nc(N)nc(-c2cccnc2)n1,-3,-3%,13%,2%,5%,47%
COc1ccc(CN2CCN(Cc3ccc(C)cc3)CC2)c(OC)c1,-20,-1%,1%,-1%,10%,?
CC(=O)O/N=C(/C)c1ncc(C(F)(F)F)cc1N1CCOCC1,-9,14µM*,4%,-2%,6%,16%
SMILES,LDHA block,ClpP mod,GLP-1R agonist,p53 reactivator,GLP1R cytotox,GLP-1R inv ag
CCC(CC)NC(=O)c1oc2ccccc2c1COc1ccccc1,1,-3%,-3%,-4%,93%,?
COc1ccccc1-c1nn2c(-c3ccc(C(C)(C)C)cc3)nnc2s1,nt,nt,nt,0%,nt,nt
C=CCC[C@@H](Cc1ccc(F)cc1)C(=O)OC[C@H](Cc1c[nH]c2ccccc12)NC(=O)[C@H](CC=C)CC(=O)N(CCO)Cc1ccccc1,-1,-3%,-1%,4%,?,10µM*
Cc1ccc(-n2ccc(=O)c(C(=O)Nc3ccc(S(=O)(=O)Nc4onc(C)c4C)cc3)n2)cc1,-62*,-2%,-4%,11%,2%,1%
CCOc1ccc2ccccc2c1C(=O)N1CCN(c2ccccc2)CC1,-8,-2%,7%,-15%,?,7.9µM*
Cc1nc2c(-c3ccc(F)cc3)cnn2c(N)c1-c1ccccc1,1,4%,-5%,?,3%,0.89µM*
O=C(CSc1nnc(CCCN2C(=O)c3cccc4cccc(c34)C2=O)n1-c1ccccc1)N1CCN(CCO)CC1,-3,14µM*,22%,-3%,12%,49%
CCOc1cc(CNCCCN2CCOCC2)cc(Br)c1OCc1ccccc1Cl,-9,0%,5%,-7%,?,4.5µM*
C=CCOc1ccccc1/C=N/NC(=O)c1ccc(Cl)cc1Cl,2,-1%,8%,-5%,-20%,?
CCOC(=O)c1oc2ccccc2c1NC(=O)c1ccccc1OC,-1,35µM*,19%,-9%,-16%,0%
COc1ccc(F)c(CN2CCCC(CO)(Cc3cccc(Cl)c3)C2)c1 (configuration not stated),-1,0%,10%,4%,-7%,?
CC1CCN(S(=O)(=O)c2ccc(NC(=O)CNC3CCCCC3)cc2)CC1,-14,nt,15%,-3%,10%,?
Nc1nc(NCCO)nc(NC2CCCCC2)c1[N+](=O)[O-],-9,0%,?,-1%,-10%,96%
CCOC(=O)c1cc2c(ccn2C)n1CC(=O)N(Cc1ccccc1)c1ccc(F)cc1,6,-10%,-1%,10%,11%,?
COc1ccc(OC)c(NC(=O)Cc2nn(C)c(=O)c3ccccc23)c1,-1,-1%,4%,-2%,-3%,22%
CCOc1ccc(S(=O)(=O)Nc2cccc(C(=O)NCC(c3ccccc3)N(C)C)c2)cc1 (configuration not stated),1,0%,0%,-2%,-10%,?

# Bioassay records (PubChem BioAssay)
